The full list was thinned out, with hits kept by preference.
BL2 CD40 inh: inhibitors of CD40-induced NF-kB signaling, primary screen, BL2 cells, luciferase reporter, single point | CD40L-induced, 4 h | 83,000 compounds, 0.94% hits | inhibition, % at 10 µM;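 active = mean inhibition of at least 50% with a set share of replicates also reaching that level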
Large screens that a line does not name were inactive; ! = not active in a repeat; [ ] = dose if it differs, or a comment.

COc1ccccc1C#Cc1ccc([C@H]2[C@@H](C#N)N(C(=O)C3CCC3)[C@H]2CO)cc1	none
Cc1ccccc1S(=O)(=O)N1[C@@H]2CNC[C@H]1[C@@H]2c1ccc(-c2ccc(C#N)cc2)cc1	none
OC(CNc1ccnc2cc(Cl)ccc12)CNC1CCCCC1 (stereo unspecified)	none
O=C(Nc1ccccc1)N1C[C@@H]2N[C@H](C1)[C@@H]2c1ccc(/C=C/c2ccccc2)cc1	none
CN(C)c1ccc(C=C2C=C(c3ccccc3)OC2=O)cc1	none
CN1C(=O)c2cc(NS(=O)(=O)c3cccc(F)c3)ccc2OC[C@@H]2O[C@@H](CC(=O)N3CCc4ccccc4C3)CC[C@@H]21	none
COc1ccc(C#Cc2ccc3c(c2)[C@H]2[C@H](CCN2S(=O)(=O)c2ccccc2C)[C@H](CO)N3C)cc1	none
CC(=O)N(C)C[C@H]1Oc2ncccc2C(=O)N(C)C[C@@H]1C	none
COc1ccc(C(=O)O/N=C(/C)c2cccs2)cc1	BL2 CD40 inh 59
Cc1ccc(N2CC(C(=O)Nc3nccs3)CC2=O)cc1Cl (stereo unspecified)	BL2 CD40 inh 60.9
CCC(=O)N1CC2(C1)CN(Cc1cccc(Cl)c1)[C@H](CO)c1[nH]c3cc(OC)ccc3c12	none
COc1ccc(OCCOC(=O)c2cccs2)cc1	none
C[C@H]1CN([C@@H](C)CO)C(=O)c2c(c3ccccc3n2C)-c2ccccc2CO[C@H]1CN(C)CC1CCCCC1	none
O=C(Nc1ccccc1F)N1CCCCN2[C@H](C1)[C@@H](c1ccc(/C=C/c3ccccc3)cc1)[C@@H]2CO	none
CCCC(CC)Sc1nc2c([nH]1)c(=S)n(C)c(=O)n2C (stereo unspecified)	none
O=C(C1CCOCC1)N1C[C@@H]2N[C@H](C1)C2c1ccc(/C=C/c2ccccc2)cc1 (stereo partly specified)	none
C[C@H](CO)N1C[C@H](C)[C@H](CN(C)Cc2ccc(Oc3ccccc3)cc2)Oc2ccc(NC(=O)Cn3cnnn3)cc2CC1=O	none
CNC[C@H]1Oc2c(N)cccc2C(=O)N(C)C[C@H]1C	none
COc1ccc(C#Cc2ccc([C@H]3[C@@H](CO)N4CCCCN(C(=O)Nc5cccc(F)c5)C[C@H]34)cc2)cc1	none
CCCNC(=O)N1[C@H](C#N)[C@H](c2ccccc2-c2ccccc2)[C@@H]1CO	none
C[C@@H]1CN([C@H](C)CO)C(=O)c2c(c3ccccc3n2C)-c2ccccc2CO[C@@H]1CN(C)S(=O)(=O)c1cccc(C#N)c1	none
CSc1nc2c([nH]1)c(=S)n(C)c(=O)n2C	BL2 CD40 inh 73.8
Cc1cc(N2CCN(C)CC2)ccc1NC(=O)c1ccc(-c2ccc(Cl)cc2)o1	BL2 CD40 inh 64
COc1ccc2c3c(n(C)c2c1)[C@H](CO)N(Cc1cccnc1)CC31CCN(C(=O)NC(C)C)CC1	none
CN(C[C@@H]1N[C@H](CO)[C@@H]1c1ccc(C2=CCCCC2)cc1)S(C)(=O)=O	none
C/C=C/c1ccc([C@H]2[C@@H](CO)N3C(=O)CN(C(=O)Nc4cccc(OC)c4)C[C@@H]23)cc1	none
O=C(c1ccc(S(=O)(=O)Nc2ccccc2Cl)cc1)N1CCOCC1	none
CCN(CC)CCNc1ccnc2cc(Cl)ccc12	none
C[C@@H]1CCCCO[C@@H](CN(C)Cc2ccc(Cl)c(Cl)c2)[C@@H](C)CN([C@@H](C)CO)C(=O)c2cc(NS(=O)(=O)c3cccs3)ccc2O1	none
O=C(c1cccc(F)c1)N1C[C@H]2[C@@H](c3ccccc31)[C@H](CO)N2C(=O)c1ccccn1	none
C[C@H](NC(=O)C[C@@H]1C[C@H]2c3cc(NS(=O)(=O)c4ccc(F)cc4)ccc3O[C@H]2[C@@H](CO)O1)c1ccccc1	none
O=C(c1cccnc1)N1CC(=O)N2[C@H](CO)[C@@H](c3ccc(-c4ccccc4F)cc3)[C@H]2C1	none
CN(C)C(=O)c1ccc(-c2ccc([C@H]3[C@@H](C#N)N(S(C)(=O)=O)[C@H]3CO)cc2)cc1	none
CCc1ccc(C(=O)COC(=O)CNC(=O)C2CCCCC2)cc1	BL2 CD40 inh 65.8
O=C(C[C@H]1C[C@H]2c3cc(NC(=O)c4ccc5c(c4)OCO5)ccc3O[C@H]2[C@H](CO)O1)NCC(F)(F)F	none
CC(C)NC(=O)Nc1ccc2c(c1)CC(=O)N(C)C[C@@H](C)[C@H](CN(C)C)O2	none
N#C[C@H]1[C@@H](c2ccc(C#CC3CCCCC3)cc2)[C@H](CO)N1C(=O)Nc1ccc(F)cc1	BL2 CD40 inh 55[25 µM]
O=C(NCc1ccc(F)cc1)[C@H]1[C@H](CO)[C@H]2Cn3c(cccc3=O)[C@@H]1N2Cc1cccnc1	none
Cc1nc(C)c(C(=O)Nc2ncc([N+](=O)[O-])s2)o1	BL2 CD40 inh 69
O=C(Nc1ccccc1F)N1CCCCN2[C@H](CO)[C@H](c3ccc(/C=C/c4ccccc4)cc3)[C@@H]2C1	none
COc1ccc(S(=O)(=O)N(C)C[C@@H]2Oc3ccc(NC(=O)Nc4ccc(C(F)(F)F)cc4)cc3C(=O)N([C@H](C)CO)C[C@H]2C)cc1	BL2 CD40 inh 52.7[25 µM]
N#Cc1cccc(-c2ccc3c(c2)[C@H]2[C@H](CCN2C(=O)CN2CCOCC2)[C@H](CO)N3)c1	none
CCCNC(=O)C[C@@H]1CC[C@H]2[C@H](COc3ccc(NC(=O)CC)cc3C(=O)N2C)O1	none
O=C(NCCNc1ccnc2cc(Cl)ccc12)c1ccccc1F	BL2 CD40 inh 37.4
N#C[C@@H]1[C@@H](c2ccc(C#Cc3ccc(F)cc3)cc2)[C@H](CO)N1C(=O)C1CCCC1	none
CC1Cc2ccccc2N1C(=O)c1cnc2n(c1=O)CCS2 (stereo unspecified)	none
O=C(c1cnccn1)N1CC(=O)N2[C@H](CO)[C@@H](c3ccc(-c4cccc(F)c4)cc3)[C@@H]2C1	none
O=C(Nc1ccc2c(c1)CCC2)c1cccs1	none
Cc1c(C(=O)OC2CCCC2C)[nH]c2c1C(=O)CCC2 (stereo unspecified)	none
COc1ccc(S(=O)(=O)N(C)C[C@@H]2Oc3ccc(NC(=O)Nc4ccc(C(F)(F)F)cc4)cc3C(=O)N([C@H](C)CO)C[C@@H]2C)cc1	none
Cn1nc(-c2ccc(N3CCOCC3)c(NS(=O)(=O)c3ccccc3)c2)c2ccccc2c1=O	none
O=C(Cc1ccccc1)N1C[C@H]2[C@@H](c3ccccc31)[C@@H](CO)N2C(=O)C1CC1	none
Cc1ccc(C(=O)Nc2nc3ccccc3n2CCN2CCCC2)cc1	none
C[C@H]1COCn2nncc2CC[C@H](Cc2ccccc2)C(=O)N1	none
COc1cccc(-c2ccc3c(c2)[C@H]2[C@H](CCN2C(=O)C2CCCC2)[C@H](CO)N3)c1	none
N#Cc1ccc(-c2ccc(C3[C@@H]4CN(C(=O)C5CC5)C[C@H]3N4)cc2)cc1 (stereo partly specified)	BL2 CD40 inh 63.0!
C/C=C/c1ccc([C@H]2[C@@H](CO)N3C(=O)CN(C(=O)Nc4ccc(F)cc4)C[C@@H]23)cc1	none
C[C@H](CO)N1C[C@H](C)[C@H](CN(C)CC2CCCCC2)Oc2ccc(NC(=O)Nc3ccc(C(F)(F)F)cc3)cc2C1=O	BL2 CD40 inh 69.0
Cc1c(C(=O)OCCOc2ccccc2)[nH]c2c1C(=O)CCC2	BL2 CD40 inh 65.5
Cc1ccc(CN(C)C[C@@H]2OCc3cnnn3CCCC(=O)N([C@H](C)CO)C[C@@H]2C)cc1	none
C[C@H](CO)N1C[C@H](C)[C@@H](CN(C)Cc2ccc3c(c2)OCO3)OCCCC[C@H](C)Oc2ccc(NS(=O)(=O)c3cn(C)cn3)cc2C1=O	none
O=C(c1ccccc1F)N1C[C@@H]2[C@H](c3ccccc31)[C@@H](CO)N2Cc1ccc2c(c1)OCO2	none

Source: PubChem
